Compound activity from PubChem BioAssay.
Hits are enriched below; roughly 0.53% of the tested compounds scored in any of these assays.
Giardia killer: Giardia lamblia killing; Giardia lamblia trophozoite viability; activity change, % at 7.66 µM, hits read low; 340,000 compounds, 0.15% hits; AID 540267; in the data active = activity change below about -80%; inconclusive = between about -30% and that limit;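 also: parasites exposed to compound for two days anaerobically before the ATP read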
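Each well holds 100 Giardia trophozoites and compound. After two days (48 hrs) at 37 deg C in anaerobic conditions, ATP is quantified by luminescence.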
MmCpn inh: M. maripaludis TRiC chaperonin inhibition. purified Mm-Cpn ATPase, ADP Transcreener TR-FRET. Potency, µM (top dose mostly 76.9 µM), most hits filed as inhibitors. 330,000 compounds, 0.031% hits; active = well fitted inhibition curve with a large enough effect; inconclusive = small, poorly fitted or top-dose-only effect; also: nearly all actives have a fitted effect of over 80% in size
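25 nM Mm-CPN + cpd, 10 min 37°C; + 10 uM ATP, 30 min 37°C; buffer 30 mM Tris pH 7.4, 100 mM KCl, 5 mM MgCl2, 1 mM DTT; Transcreener ADP HTRF detection 30 min RT.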
Rango complex inh: prevents formation of the Rango-importin beta complex; Q14974; Rango CFP/YFP FRET sensor + importin beta, 45 min; Potency, µM (series often up to 92.2 µM); 340,000 compounds, 0.031% hits; AID 540263; also: nearly all actives have a fitted effect of over 15% in size
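FRET biosensor (snurportin 1 IBB flanked by EYFP and cerulean), 50 nM, with compound 5 min, then 0.125 microM importin beta in PBS, 1 mM DTT, 0.02% Tween-20, 0.1% BSA. CFP/YFP ratio read after 45 min at room temperature; pre-read flags interference.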
CCT modulator: changes cytosolic chaperonin activity | purified chaperonin ATPase assay, HTRF ADP detection, 30 min | activity change, % (concentration not given with the values), hits read low | 360,000 compounds, 0.3% hits | AID 651819; in the data active = activity change below about -30%
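We incubate TRiC, 40 or 20 nM final, with library compounds at 76 uM and 10 uM ATP for 30 min at 37 °C. ADP formed is detected with Transcreener HTRF reagents after 30 min at room temperature.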
Rango release inh: inhibition of RanGTP-driven Rango-importin beta dissociation; O95149+P62826; Biochemical FRET Rango-importin beta, RanGTP-induced dissociation; Potency, µM (series often up to 46.1 µM); 340,000 compounds, 0.071% hits; AID 540253; also: nearly all actives have a fitted effect of over 45% in size
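Compounds preincubate 5 min with complex of recombinant Rango and importin beta in PBS with 1 mM DTT. Ran (0.6 uM) loaded with 2 mM GTP plus 0.2 uM RCC1 starts dissociation; FRET is recorded 45 min later.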
Numbers stand for hits; [ ] = dose if it differs, or a comment. Unless noted, calls follow the shape of the full dose curve.

CCN1C=CC(=C2C(=O)c3ccccc3C2=O)C=C1 was read as Giardia killer -94.1, MmCpn inh inactive, Rango complex inh inactive, CCT modulator inactive and Rango release inh inactive.
O=C(/C=C/c1ccccc1[N+](=O)[O-])N1CCCCC1 was read as Giardia killer inactive, MmCpn inh inactive, Rango complex inh inactive, CCT modulator inactive and Rango release inh inactive.
CNc1ncnc2ccc(-c3c(C)noc3C)cc12 was read as MmCpn inh inactive.
Screening O=C(NC1CCCCC1)c1cnn2c1NC(=C1CC1)C=C2C(F)F returned Giardia killer inactive.
`COc1ccc(N2CCN(S(=O)(=O)CCNC(=O)COc3ccccc3C)CC2)cc1` gave Giardia killer inactive, MmCpn inh inactive, Rango complex inh inactive, CCT modulator inactive and Rango release inh inactive.
Screening O=[N+]([O-])c1cnc2ccccn12 returned Giardia killer -81.7, MmCpn inh inactive, Rango complex inh inactive, CCT modulator inactive and Rango release inh inactive.
COc1ccc([C@]23Cc4cc(OC)c(OC)cc4C(O2)C2=C(CC4(CCCCC4)OC2=O)O3)cc1 was read as MmCpn inh inactive[15.4 µM].
CC(C)C(=O)Nc1nc2c(ncn2[C@H]2CC(O)[C@@H](CO)O2)c(=O)[nH]1 (some centres not stated) was read as Giardia killer inactive.
`CN1C=CC(=C2C(=O)c3ccccc3C2=O)C=C1` gave MmCpn inh inactive.
For O=[N+]([O-])C(/C=C(/Cl)[N+](=O)[O-])=C(N1CCCCC1)N1CCCCC1 the results were Giardia killer -93.7, MmCpn inh inactive, Rango complex inh inactive, CCT modulator inactive and Rango release inh inactive.
`CN(C)c1ccc(NC(=O)C2C3C=CC(C3)C2C(=O)O)cc1` (configuration not stated) gave Giardia killer inactive, MmCpn inh 25.1µM, Rango complex inh inactive, CCT modulator inactive and Rango release inh inactive.
O=S(=O)(NCc1ccccc1)NCc1ccccc1F was read as Giardia killer inactive, MmCpn inh inactive, Rango complex inh inactive, CCT modulator -51.8 and Rango release inh inactive.
For Cc1ccc(SCC(Cc2ccccc2)N2CCN(CCc3ccccc3)CCC2=O)cc1 (configuration not stated) the results were Giardia killer inactive.
Screening CCCCCCN1C=CC(=C2C(=O)c3ccccc3C2=O)C=C1 returned Giardia killer inconclusive, MmCpn inh inactive, Rango complex inh inconclusive, CCT modulator inactive and Rango release inh inactive.
Screening O/N=C/c1cc(Br)ccc1OCc1ccc(F)cc1 returned Giardia killer inactive, Rango complex inh inconclusive, CCT modulator inactive and Rango release inh 16.4µM.
For COC(=O)C1=C[C@@H](C(=O)OC)C2C3=C(C(=O)[C@]2(C)NC(=O)c2ccccc2)[C@H](C)[C@@H]2C(=O)N(C)C(=O)[C@@H]2[C@@H]3C1 (some centres not stated) the results were Giardia killer inactive.
NS(=O)(=O)c1ccc(S(=O)(=O)N2CCN(c3nc(-c4cccs4)nc4ccccc34)CC2)cc1 was read as Giardia killer inactive.
COC(=O)CCC(=O)OC1(C)C(=O)C2=CN(c3ccc(OC)cc3)C(c3ccc(OC)cc3)=CC2=C(Br)C1=O (configuration not stated) was read as Giardia killer inactive, Rango complex inh inconclusive, CCT modulator inactive and Rango release inh inconclusive.
`CCn1c(CNC(=O)c2ccc(OC)cc2)nnc1SCC(=O)c1ccccc1` gave Giardia killer inactive, MmCpn inh inactive, Rango complex inh inactive, CCT modulator -44.5 and Rango release inh inactive.
Nc1ncnc2c1ncn2CCOc1ccccc1 was read as Giardia killer inactive, MmCpn inh inactive, Rango complex inh inactive, CCT modulator -30.9 and Rango release inh inactive.
COC(=O)CCC(=O)OC1(C)C(=O)C2=CN(C3CCCC3)C(c3ccc(OC)cc3)=CC2=C(Br)C1=O (configuration not stated) was read as Giardia killer inactive, MmCpn inh inactive, Rango complex inh inconclusive, CCT modulator inactive and Rango release inh 9.2µM.
CN=C(NC#N)SCC(=O)c1ccc(Cl)cc1Cl was read as Giardia killer inactive, MmCpn inh inactive, Rango complex inh inactive, CCT modulator -38.0 and Rango release inh inactive.
Screening Cc1ccc(OCc2nnc(SCC(=O)c3ccccc3)n2-c2ccccc2)cc1 returned Giardia killer inactive, MmCpn inh inactive, Rango complex inh inactive, CCT modulator -56.4 and Rango release inh inactive.
`COCCCNCCOc1ccc(C)cc1[N+](=O)[O-]` gave Giardia killer inactive, MmCpn inh inactive, Rango complex inh inactive, CCT modulator inactive and Rango release inh inactive.
Cc1ncc([N+](=O)[O-])n1Cc1ccccc1 was read as Giardia killer inactive, MmCpn inh inactive, Rango complex inh inactive, CCT modulator inactive and Rango release inh inactive.
Screening COc1ccc(C(=O)NCc2nnc(SCC(=O)c3ccccc3)n2C)cc1 returned Giardia killer inactive, MmCpn inh inactive, Rango complex inh inactive, CCT modulator inactive and Rango release inh inactive.
Screening COc1ccc(-n2nc(C(=O)NCCc3ccc(OC)c(OC)c3)c3c4ccccc4n(C)c3c2=O)cc1 returned Giardia killer inactive.
`COCCCNCCOCCOc1ccc(C)cc1[N+](=O)[O-]` gave Giardia killer inactive, MmCpn inh inactive, Rango complex inh inactive, CCT modulator -39.7 and Rango release inh inactive.
`O=C(Nc1ccccc1N1CCCC1)c1ccc([N+](=O)[O-])o1` gave Giardia killer inconclusive, MmCpn inh inactive, Rango complex inh inactive, CCT modulator inactive and Rango release inh inactive.
For CCCN1C=CC(=C2C(=O)c3ccccc3C2=O)C=C1 the results were Giardia killer -97.0, MmCpn inh inactive, Rango complex inh inactive, CCT modulator inactive and Rango release inh inactive.
Screening Nc1ncnc2c1ncn2Cc1ccccc1 returned Giardia killer inactive, MmCpn inh inactive, Rango complex inh inactive, CCT modulator inactive and Rango release inh inactive.
COc1ccc(N2CCN(S(=O)(=O)CCNC(=O)COc3ccc(Cl)cc3)CC2)cc1 was read as Giardia killer inactive, MmCpn inh inactive, Rango complex inh inactive, CCT modulator -40.1 and Rango release inh inactive.
Screening CS(=O)(=O)c1ccc(C(=O)OCC(=O)N2CCc3ccccc32)cc1[N+](=O)[O-] returned Giardia killer inactive.
`CCOc1nc(C#N)nc(N2CCOCC2)n1` gave Giardia killer inactive.
For Cc1cc(C)c(C#N)c(SCC(=O)c2ccc(Cl)cc2Cl)n1 the results were Giardia killer inactive, MmCpn inh inactive, Rango complex inh inactive, CCT modulator inactive and Rango release inh inconclusive.
`O=C(c1ccc2c(=O)n(CC3CCCO3)c(=S)[nH]c2c1)N1CCN(C(=O)c2ccco2)CC1` (configuration not stated) gave Giardia killer inactive.
